# EBNA-1 inhibitor: EBNA-1 DNA-binding inhibitors, primary screen, biochemical, fluorescence polarization; inhibition, % at 14.8 µM; hit rate 0.34% among 300,000; in the data active means inhibition above about 28%
# MEX-5 binding: MEX-5 zinc finger RNA-binding disruptors – biochemical, C. elegans, fluorescence polarization, MLPCN library, primary screen. MEX-5/FITC-TCR2 RNA binding; hits give low values. hit rate 0.38% among 300,000. activity score (negative = inhibition of binding), % at 10 µM. AID 1832, 2009;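 active means inhibition past about -25% in most replicates, and total fluorescence under double the plate's negative control median, limit read from the data; inconclusive means replicates evenly split on the limit, or fluorescence at least double controls; inactive means too little inhibition in most replicates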;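 further: 0% = DMSO and -100% = 5 µM competing unlabeled TCR2 RNA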
# EBV gp42 inh: Epstein-Barr virus gp42 inhibitors, primary screen, biochemical, uHTS, fluorescence polarization. hit rate 0.42% among 220,000. Fluorescence polarization binding assay, mP read-out. inhibition, % (tested at 21.74 µM). Glycoprotein 42 (Epstein-Barr virus (strain AG876)), Q1HVG2; in the data active means inhibition above about 50%
# Target sequence (Q1HVG2 whole entry, looked up): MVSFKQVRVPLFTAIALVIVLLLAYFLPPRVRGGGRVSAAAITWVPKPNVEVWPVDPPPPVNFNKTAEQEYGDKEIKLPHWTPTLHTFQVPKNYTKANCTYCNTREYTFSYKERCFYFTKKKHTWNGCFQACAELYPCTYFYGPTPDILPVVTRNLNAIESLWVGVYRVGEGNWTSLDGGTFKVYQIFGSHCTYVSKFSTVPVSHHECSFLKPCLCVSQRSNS
# ZTA DNA inh: ZTA (EBV) inhibition in EBNA-1 counter-screen; inhibition, % at 11 µM; hit rate 0.15% among 320,000; ZTA-DNA binding, fluorescence polarization; in the data active means inhibition above about 33%
# Target sequence (P03206 whole entry, looked up): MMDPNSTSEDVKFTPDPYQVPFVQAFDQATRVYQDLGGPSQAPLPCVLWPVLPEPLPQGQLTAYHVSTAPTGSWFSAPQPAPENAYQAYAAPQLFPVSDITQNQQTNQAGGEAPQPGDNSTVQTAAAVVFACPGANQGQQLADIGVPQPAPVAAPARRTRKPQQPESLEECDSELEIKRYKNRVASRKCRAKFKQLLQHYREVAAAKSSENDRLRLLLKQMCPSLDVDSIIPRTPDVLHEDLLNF
# ZTA inh confirm: EBV Zta binding to ZRE DNA, inhibitors, confirmation, biochemical, fluorescence polarization, triplicate; hit rate 30% among 320; inhibition, % at 11.1 µM; shares compounds with ZTA DNA inh;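 active means mean inhibition across triplicate runs above the hit threshold derived for the original primary screen, cut at about 33% in these data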;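 further: 0% = Zta with DMSO and 100% = wells lacking Zta protein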
# EBNA-1 counter: EBNA-1 DNA-binding inhibition, counter-screen for ZTA inhibitor project, biochemical, fluorescence polarization. inhibition, % at 14.8 µM. shares compounds with ZTA DNA inh. 320 tested, under 10 active; call rule not given here
# Active calls of the source: *; ? = inconclusive; . = no result shown; + = active, no number. Most compounds without a hit are left out; they make up all but 1% or so of the library.
SMILES,EBNA-1 inhibitor,MEX-5 binding,EBV gp42 inh,ZTA DNA inh,ZTA inh confirm,EBNA-1 counter
CCCC(=O)Nc1ccc2oc(-c3cccnc3)nc2c1,-7,0,-17,45*,2,-5
O=C(CSc1ncnc2scc(-c3ccccc3)c12)N1CCN(Cc2ccc3c(c2)OCO3)CC1,14,-6,1,59*,160*,72*
NS(=O)(=O)c1ccc(NC(=O)c2cccc(N3C(=O)c4ccccc4C3=O)c2)cc1,-2,0,.,61*,58*,-1
CCS(=O)(=O)c1ncc(Cl)c(C(=O)Nc2ccc(S(=O)(=O)N3CCC(C)CC3)cc2)n1,5,0,.,1,.,.
COc1cc(C)c2c(c1C=O)Oc1c(c(C)c(O)c3c1C(O)OC3=O)OC2=O (stereo not given),-5,-2,-15,67*,63*,11
CCOc1ccc2nc(NC(=O)CC3Oc4ccccc4NC3=O)sc2c1 (stereo not given),22,1,-9,8,.,.
COc1ccc(CNC(=O)Nc2cc(C)ccc2C)cc1,9,0,-17,-12,.,.
CC(=O)c1cccc(-c2ccc3c(=O)[nH]c(Nc4ccccc4)cc3c2)c1,11,0,.,-3,.,.
Cc1ccc(-c2nc3ccccc3[nH]2)cc1NC(=O)c1ccco1,-4,1,4,-2,.,.
Cc1nc(S/C(=C/c2ccc(-c3ccc(Cl)cc3)o2)C(=O)O)n[nH]1,3,1,-32,4,.,.
NC(=S)N/N=C/c1cccc(/C=N/NC(N)=S)c1,9,-1,-5,4,.,.
CCCCNC(=S)N1CCN(C(c2ccccc2)c2ccccc2)CC1,9,2,7,43*,12,10
CCC(=O)Nc1nc2ccc3sc(C)nc3c2s1,11,0,11,35*,-7,-4
O=C(CCCN1C(=O)/C(=C\c2ccco2)SC1=S)Nc1ccc(O)cc1C(=O)O,12,-17,.,53*,0,2
CCN1CCCC1CNC(=O)CN(C)S(=O)(=O)c1ccc(Cl)cc1 (stereo not given),-12,1,.,0,.,.
COCCNC(=S)NN(c1ccccc1)c1ccccc1,7,-2,-1,9,.,.
CCc1ccc(-n2cc(-c3ccc([N+](=O)[O-])cc3)[nH]c2=S)cc1,7,0,-10,8,.,.
O=C(CCCCCN1C(=O)CCC1=O)Nc1ccc2c(c1)OCCO2,-12,4,-13,34*,1,-1
Nc1nc(N)c2cc(Sc3ccc4ccccc4c3)ccc2n1,2,1,23,34*,20,-4
CCOc1ccc(OCCC(=O)OCC(=O)Nc2cc(OCC)c(N3CCOCC3)cc2OCC)cc1,7,2,.,-2,.,.
O=C(O)CCCCCNC(=O)CSc1nnc(-c2ccco2)n1-c1ccccc1,-4,-7,.,7,.,.
CC(C)c1ccc(NC(=O)COc2ccc(S(=O)(=O)N3CCOCC3)cc2)cc1,2,-1,0,35*,18,-10
COc1ccc(C2CC(C(F)(F)F)n3ncc(C(=O)NCc4cccnc4)c3N2)cc1OC (stereo not given),5,0,-4,12,.,.
c1cc(CCCc2ccncc2)ccn1,.,.,.,12,.,.
FC(F)(F)c1cc(-c2ccco2)nc(NCc2ccccc2)n1,1,0,-1,6,.,.
SMILES,EBNA-1 inhibitor,MEX-5 binding,EBV gp42 inh,ZTA DNA inh,ZTA inh confirm,EBNA-1 counter
COc1cccc(-n2cc(C(=O)NC(C)C)c3ccccc3c2=O)c1,-7,2,.,155*,4,3
Cc1ccc(S(=O)(=O)c2nc(S(=O)(=O)c3ccc(C)cc3)c(N3CCN(CCO)CC3)s2)cc1,-9,-1,.,-14,.,.
Cc1ccc(C(C(=O)NC2CCCC2)N(Cc2ccc3c(c2)OCO3)C(=O)c2snc(C(N)=O)c2N)cc1 (stereo not given),5,-1,-6,57*,1,-9
Cc1ccn(CC(C)C(=O)O)n1 (stereo not given),-12,-1,-21,166*,4,0
COc1ccc(CNC(=O)CSc2nnc3c(n2)[nH]c2ccc(C)cc23)cc1,-1,1,.,-3,.,.
CCOCCCNC(=O)Cn1nc(Cc2ccncc2)c2ccccc2c1=O,6,1,.,9,.,.
O=c1[nH]c(Nc2ccccc2)cc2cc(Br)ccc12,-6,1,.,41*,2,-5
CCCCCCCCCCCCCCCC[N+](C)(C)CCN(Cc1ccc(OC)cc1)c1ncccn1,6,.,.,35*,77*,3
O=C(CN1C(=O)/C(=C/c2ccco2)SC1=S)Nc1ccc(C(=O)O)c(O)c1,12,-28*,.,57*,19,-5
CC1=[N+](C)c2ccc3ccccc3c2C1(C)C,1,0,14,+,69*,18
CN(C)C(=O)CCCCCCCCC(=O)N(C)C,8,-3,-12,33*,8,0
CCn1c(CSc2n[nH]c(N)n2)nc2cc(C(=O)O)ccc21,16,3,64*,34*,39*,19
CC(C)(C)OC(=O)N1CCC(c2c(C(=O)NCC3CCN(C4CCCC4)C3)cnn2-c2ccccc2)CC1 (stereo not given),-9,-1,.,-25,.,.
COc1cccc(=O)c2c(C)n(-c3ccc(C(=O)O)cc3)c(C)c12,16,-11,13,46*,-8,-4
CCCN(CCC)C(=O)COc1cc(=O)n(CC)c2ccccc12,0,0,-11,118*,-3,-3
Cc1ccccc1CC(=O)Nc1cccc(S(=O)(=O)N2CCCC2)c1,.,.,.,-11,.,.
Nc1nc(Nc2ccccc2F)sc1C(=O)c1ccccc1,-8,-2,.,52*,6,-6
CCn1c(CSc2nnc(-c3ccncc3)n2CCOC)nc2cc(C(=O)O)ccc21,5,-4,8,37*,30,17
COc1ccccc1CNC(=O)/C(C#N)=C/c1ccc(OC)c(OC)c1OC,-6,0,.,-15,.,.
O=C(CCCN1C(=O)/C(=C\c2cccs2)SC1=S)Nc1ccc(O)cc1C(=O)O,9,-1,.,9,.,.
COC(=O)c1ccc(NC(=O)c2ccc(NC(=O)c3ccco3)cc2)cc1,7,-4,.,39*,49*,23
CN(C)c1ccc(N/C=C/C(=O)c2ccc(F)cc2)cc1,4,-1,-33,78*,13,3
c1coc(-c2nnc(-c3ccco3)nn2)c1,5,-59*,.,37*,33*,-8
COc1ccc(NC(=O)CCN2CCCC(C)C2)cc1 (stereo not given),5,0,-13,52*,1,-10
CCc1ccc2nc(N(CCCN(C)C)C(=O)c3ccc(S(=O)(=O)N4CCCC4)cc3)sc2c1,1,-1,.,0,.,.
COc1ccc(CCNC(=S)N2CCN(S(=O)(=O)c3cccc(F)c3)CC2)cc1,6,2,.,-9,.,.
COC(=O)c1c(C(=O)c2ccc(Br)cc2)n(C)c2ccccc12,.,.,.,-3,.,.
